TR SRC2 fluor cs: Total Fluorescence Counterscreen for Inhibitors of the Interaction of Thyroid Hormone Receptor and Steroid Receptor Coregulator 2 | TRb/SRC2 Texas Red total fluorescence interference | Potency, µM (titrated, usually from 106 µM), for the others: at the top dose fluorescence change, negative = quenching | hit rate 0.29% among 280,000 | AID 1479, 2009; active = well fitted curve in either direction with a large enough effect; inconclusive = small, poorly fitted or top-dose-only effect; also: potency is read from the fitted curve at half-maximal effect; % is scaled to controls: 0 for no effect and ±100 for the full control effect
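Flags fluorescent or light-absorbing compounds by total fluorescence, S + 2P, at 555 nm excitation and 632 nm emission. Mixture: 20 nM Texas Red SRC2 peptide, 0.6 uM human TRb LBD, 1 uM T3, 5% DMSO; compound exposure 5 h at ambient temperature.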
Coupling enz: qHTS Assay for Inhibitors of Fructose-1,6-bisphosphate Aldolase from Giardia Lamblia: Coupling assay counterscreen; activity change, negative = inhibition, % at 58.2 µM, hits read low; AID 2472, 2010; coupling enzyme system counterscreen, AmpLite Red fluorescence; hit rate 0.67% among 290,000; in the data active = activity change below about -30%; also: % is scaled to controls: 0 for no effect and ±100 for the full control effect
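Compounds tested against the coupling enzymes alone at 57.5 uM final; readout was AmpLite Red fluorescence (525/598 nm) after 20 min at RT.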
TSHR antagonist: Antagonists of the Thyroid Stimulating Hormone Receptor: HTS campaign; Thyrotropin receptor (Homo sapiens), P16473; TSHR-expressing cells, TSH-stimulated cAMP HTRF, 2 h; hits give low values; activity change, negative = inhibition, % at 11.5 µM; hit rate 0.2% among 330,000; AID 504810, 2011;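 active = activity change below a set negative limit, meaning inhibition stronger than a set level, cut at about -70% in these data; inconclusive = activity change between two set negative limits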; also: % is scaled to controls: 0 for no effect and ±100 for the full control effect
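TSHR-expressing cells were treated with compounds, then stimulated with TSH at EC80 (4nM final) for 2 hours at 37 deg C. Cellular cAMP was measured by HTRF competition between lysate cAMP and cAMP-d2 for a cryptate-labelled anti-cAMP antibody.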
NPSR antag: qHTS Assay for Antagonists of the Neuropeptide S Receptor: cAMP Signal Transduction | AID 1461, 2008 | CHO-NPSR cells, cAMP TR-FRET, antagonist mode | hit rate 1% among 220,000 | Potency, µM (top dose mostly 38.3 µM), for inactives: at the top dose activity change, negative = inhibition, actives largely listed as inhibitors; also: potency is read from the fitted curve at half-maximal effect; % is scaled to controls: 0 for no effect and ±100 for the full control effect; nearly all actives have a fitted effect of over 50% in size
TCR act: Activators of T cell receptors: qHTS campaign; Potency, µM (series often up to 9.22 µM), for the others: at the top dose activation of IL-2 secretion, most hits filed as activators; 330,000 tested, under 10 active; primary human leukocytes, anti-CD3, IL-2 HTRF, 48 h; AID 504894, 2011; also: % of control where 0% means no effect
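Primary human leukocytes incubated 48 hr with anti-CD3 beads plus compound, without co-stimulation. Secreted IL-2 measured by HTRF (europium cryptate/d2 anti-IL-2 pair, 320 nm excitation, 665 nm emission).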
TRb-SRC2 inh: qHTS for Inhibitors of the Interaction of Thyroid Hormone Receptor and Steroid Receptor Coregulator 2 | Thyroid hormone receptor beta (Homo sapiens), P10828 | Potency, µM (highest dose often 106 µM), for the others: top-dose activity change, negative = inhibition, most hits filed as inhibitors | hit rate 0.065% among 280,000 | TRbeta-SRC2 peptide binding, fluorescence polarization; receptor liganded with 1 µM T3;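 also: potency is read from the fitted curve at half-maximal effect; plate controls were bound peptide for no effect and peptide without receptor for full effect; nearly all actives have a fitted effect of over 50% in size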
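Human TRb LBD (0.6 uM) plus Texas Red-labeled SRC2 peptide (20 nM), 1uM T3, 5% DMSO, 5 hr at ambient temperature. Decreased polarization (555/632 nm) flags inhibition; data normalized to free and bound peptide controls.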
Starred values were filed as active, the others as inactive; ? = inconclusive; nt = not tested or not shown; [ ] = remark or other dose. Sampled rows, rich in hits. Any-hit rate of the full collection: about 1%. Unless noted, calls follow the shape of the dose curve; as a rule, active = well fitted curve in the direction sought with a large enough effect; inconclusive = small, poorly fitted or top-dose-only effect, or another doubt; inactive = no such curve, though single readings can be large; an effect the other way counts as inactive or inconclusive.

SMILES	TR SRC2 fluor cs	Coupling enz	TSHR antagonist	NPSR antag	TCR act	TRb-SRC2 inh
Cc1cc(O)c(-c2cc(O)c(C)cc2O)cc1O	-3%	-50*	-2	?	5%	2%
CC(C)(C)C(=O)Nc1sc(-c2ccccc2)cc1C(=O)O	-4%	4	-16	13µM*	2%	-4%
CC(C)(C)OC(=O)NCCCC[C@H](NC(=O)c1nc[nH]c1C(=O)NC1CCN(C(=O)OC(C)(C)C)CC1)C(=O)OC(C)(C)C	-3%	-6	-13	10µM*	-20%	-4%
c1cc(CNc2ccc3c(c2)OCO3)ccn1	3%	-11	-3	?	-1%	-15%
COc1ccccc1/C=N/NC(=O)CSc1ccc2ccccc2n1	nt	-33*	1	nt	2%	nt
COc1cc(S(=O)(=O)Nc2ccc(C)cc2)ccc1N=Cc1c(C)c(C#N)c(=O)n(C)c1O	-1%	-5	11	?	7%	0%
O=C(Nc1ccccc1OC(F)F)c1cc2c(s1)CCC2	-25%	0	7	-8%	-5%[46.1 µM]	2%
CC(=O)[C@@H]1[C@@H]2C(=O)N(Cc3ccccc3)C(=O)[C@@H]2C2c3ccccc3C=CN21 (some centres not stated)	-5%	-33*	1	-1%[46.1 µM]	nt	-5%
CCOc1ccc(NC(=S)Nc2cccc3cnccc23)cc1	?	-45*	35	5%	7%[46.1 µM]	-2%
CCOc1cc(N2CCOCC2)c(OCC)cc1NC(=O)c1cc(S(=O)(=O)N2CCOCC2)ccc1C	nt	nt	-82*	nt	9%[46.1 µM]	nt
CCOC(=O)c1c(C)nc2c(c1-c1cc(OC)ccc1OC)C(=O)c1ccccc1-2	-3%	-2	7	-17%[46.1 µM]	2%	-5%
Cc1ccc(C)c(NC(=O)N2CCC(CN3CCOCC3)CC2)c1	?	nt	nt	nt	nt	-16%
CC(=O)NC1=C(NC2CCS(=O)(=O)C2)C(=O)c2ccccc2C1=O (configuration not stated)	1%	-51*	18	19%	11%[46.1 µM]	14%
NCCCCCCCCCCC(=O)O	-4%[201 µM]	nt	nt	nt	nt	-3%[201 µM]
COCCCN1CC23C=CC(O2)C(C(=O)OC)C3C1=O (configuration not stated)	nt	nt	nt	nt	-10%	nt
CC(C)(C)c1cc[n+](-c2nc([O-])sc2C=O)cc1	0%	-11	0	-1%	-3%	6%
C(=N\Nc1nc2ccccc2[nH]1)/c1ccccn1	-1%	-1	-6	10µM*	3%	3%
CCOC(=O)c1cc(CC)sc1NC(=O)COc1ccccc1C	1.6µM*[quencher]	nt	nt	nt	nt	?
COC(=O)C1C(=O)c2c([nH]c(C(=O)OCC3CCCO3)c2C)CC1C (configuration not stated)	0%	-1	7	13µM*	-4%	-8%
Cc1ccc(C2CC(=O)Nc3cc4c(cc32)OCCO4)cc1 (configuration not stated)	0.05µM*[quencher]	nt	nt	nt	nt	-17%[53 µM]
CCCOP(=O)(c1ccc(N(C)C)cc1)C(Nc1ccccc1)c1ccc(N(C)C)cc1 (configuration not stated)	32µM*[quencher]	-5	15	-21%[46.1 µM]	-4%[46.1 µM]	-19%[53 µM]
COc1cccc(Cn2c(CNS(=O)(=O)c3ccc(C(C)(C)C)cc3)nc3cccnc32)c1	2%	nt	nt	nt	nt	-4%
O=[N+]([O-])c1cc(-c2ncccn2)c([N+](=O)[O-])s1	-4%	-84*	-9	?	-1%	-2%
Cc1ccccc1Oc1cc(-n2ncc(Cl)c(Cl)c2=O)ncn1	-2%[53 µM]	2	-90*	2.5µM*	0%[46.1 µM]	0%[53 µM]
N#CC1=C(N)Oc2n[nH]c(-c3ccccc3)c2C12C(=O)Nc1ccccc12 (configuration not stated)	-4%	-4	-8	-7%[46.1 µM]	nt	4%
O=C(c1ccc2c(c1)N(Cc1ccccc1F)C(=O)c1ccccc1S2)N1CCOCC1	4%	-42*	15	-16%	-3%	2%
CCCCCCCCCCC(CO)CCCCCCCC (configuration not stated)	0%	nt	nt	nt	nt	-1%
COCCNC(=S)Nc1ccc(Cl)c(Cl)c1	1%	0	-3	-13%	-1%	3%
